Experimental data published in PubChem BioAssay (NCI).
Several values for one entry are separate records, joined by “and”; a condition that tells them apart may be missing. Equal values may be shown once. Compounds without any hit were thinned out: in the full panel of roughly 79,000, 15% have a hit. More than one record can exist for a structure, and the calls need not agree. Activity calls are given as the source filed them. No stated cut-off is given here; in the data, active means growth inhibition above about 70%; inactive means the rest.

Experiments:
[1] = NCI Yeast Anticancer Drug Screen. Data for the rad50 strain (AID 155);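 further: 0% = growth of vehicle-only cultures of the same strain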; settings: S. cerevisiae rad50 strain growth inhibition, stronger effect = higher value
Procedure, shortened: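 Readout: growth inhibition relative to vehicle-treated cultures. Compound exposure was carried out in a genetically defined yeast strain deficient in DNA damage repair.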

[2] = NCI Yeast Anticancer Drug Screen. Data for the mec2-1 strain (AID 157); settings: S. cerevisiae mec2-1 strain, stronger effect = higher value
Procedure, shortened: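 Using mec2-1 yeast: add compound, measure growth, express inhibition versus vehicle-treated cultures.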

[3] = NCI Yeast Anticancer Drug Screen. Data for the sgs1 mgt1 strain (AID 161);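 further: 0% = growth of cultures given vehicle only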; settings: S. cerevisiae sgs1 mgt1 strain, stronger effect = higher value
Procedure, shortened: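 Compounds are added to genetically altered yeast, and growth is compared with cultures given vehicle alone to give percent inhibition.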

[4] = NCI Yeast Anticancer Drug Screen. Data for the cln2 rad14 strain (AID 165);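 further: 0% = growth equal to vehicle treated cultures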; settings: S. cerevisiae cln2 rad14 strain, stronger effect = higher value
Procedure, shortened: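 Yeast strain cln2 rad14, bearing defects in cell cycle control and DNA repair, serves as the test system; values reflect growth inhibition compared with vehicle.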

[5] = NCI Yeast Anticancer Drug Screen. Data for the bub3 strain (AID 167); settings: S. cerevisiae bub3 mutant strain, stronger effect = higher value
Procedure, shortened: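 Readout: yeast growth inhibition, expressed relative to vehicle-only wells. The test organism is a mutant strain from a panel with lesions in DNA repair or checkpoint genes.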

[6] = NCI Yeast Anticancer Drug Screen. Data for the mlh1 rad18 strain (AID 175); settings: S. cerevisiae mlh1 rad18 strain growth inhibition, stronger effect = higher value
Procedure, shortened: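 Steps: expose repair-defective yeast to compound; measure growth; express inhibition against vehicle-treated controls.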

[7] = at 5.0 µM (retest, dose inferred, filed as 0.5)
[8] = at 50.0 µM (retest, dose inferred, filed as 5.0)

Measured: growth inhibition

O=C(Cl)c1ccccn1
active: [1]; [8] 98% | [1]; at 50.0 µM 99.5% | [2]; [8] 99% | [2]; at 50.0 µM 99.5% | [3]; [8] 99% | [3]; at 50.0 µM 77.8% | [4]; [8] 99% | [4]; at 50.0 µM 99.3% | [5]; [8] 99% | [5]; at 50.0 µM 99.3% | [6]; [8] 99% | [6]; at 50.0 µM 99.5%
inactive: [1]; [7] 6% | [2]; [7] 7% | [3]; [7] 7% | [4]; [7] 6% | [5]; [7] 4% | [6]; [7] 1%

CC(Cl)CNC(C)C (stereo not given)
inactive: [1]; [7] -156% | [1]; [8] -171% | [1]; at 50.0 µM 4.95% | [2]; [7] -50% | [2]; [8] -57% | [2]; at 50.0 µM -9.4% | [3]; [7] -64% | [3]; [8] -67% | [3]; at 50.0 µM 3.25% | [4]; [7] -54% | [4]; [8] -67% | [4]; at 50.0 µM 24.5% | [5]; [7] -67% | [5]; [8] -80% | [5]; at 50.0 µM -7.95% | [6]; [7] -137% | [6]; [8] -120% | [6]; at 50.0 µM 6.1%

CN1CC(C(=O)NC2(C)OC3(O)C4CCCN4C(=O)C(Cc4ccccc4)N3C2=O)C=C2c3cccc4[nH]cc(c34)CC21 (stereo not given)
6.75% (inactive) and 70.6% (active): [2]; at 50.0 µM
inactive: [1]; [7] 26% and -4% | [1]; [8] 35% and 23% | [1]; at 50.0 µM 8.55% and 49.2% | [2]; [7] 6% and -1% | [2]; [8] 14% and 29% | [3]; [7] 4% and -2% | [3]; [8] 12% and 50% | [3]; at 50.0 µM -9.3% and 61.7% | [4]; [7] -15% and 1% | [4]; [8] 22% and 15% | [4]; at 50.0 µM -11.6% and 40.9% | [6]; [7] 2% and -3% | [6]; [8] 33% and 65%
51.1% (inactive) and 73% (active): [6]; at 50.0 µM

COC1C(C)OC(OC2CC(C)(O)Cc3cc4c(c(O)c32)C(=O)c2c(O)cc3c(c2C4=O)OC2OC3(C)C(O)C(N(C)C)C2O)C(OC)C1(C)OC (stereo not given)
active: [1]; [8] 96% | [1]; at 50.0 µM 89.5% | [2]; [7] 75% | [2]; [8] 99% | [2]; at 50.0 µM 93% | [3]; [7] 76% | [3]; [8] 97% | [3]; at 50.0 µM 91% | [4]; [8] 91% | [4]; at 50.0 µM 88% | [5]; [7] 77% | [5]; [8] 94% | [5]; at 50.0 µM 91.5% | [6]; [7] 83% | [6]; [8] 98% | [6]; at 50.0 µM 90%
inactive: [1]; [7] 69% | [4]; [7] 58%

CC(C)=[CH][Sb]([Br])([CH]=C(C)C)([CH]=C(C)C)[c]1ccccc1
inactive: [1]; [7] -9% | [1]; [8] 8% | [1]; at 50.0 µM 56.5% | [2]; [7] -14% | [2]; [8] 27% | [2]; at 50.0 µM 45.8% | [3]; [7] -14% | [3]; [8] 16% | [3]; at 50.0 µM 32.5% | [4]; [7] -19% | [4]; [8] 6% | [4]; at 50.0 µM -11.8% | [6]; [7] -11% | [6]; [8] 10% | [6]; at 50.0 µM 40.5%

CC/C(=C(/CC)c1ccc(OP(N)(=O)N(CCCl)CCCl)cc1)c1ccc(OP(N)(=O)N(CCCl)CCCl)cc1 (stereo not given)
inactive: [1]; [7] 18% | [1]; [8] 33% | [1]; at 50.0 µM 17.1% | [2]; [7] -5% | [2]; [8] 26% | [2]; at 50.0 µM 5.6% | [3]; [7] 2% | [3]; [8] 42% | [3]; at 50.0 µM 34.7% | [5]; [7] 29% | [5]; [8] 34% | [5]; at 50.0 µM 0.1% | [6]; [7] 26% | [6]; [8] 51% | [6]; at 50.0 µM 66.8%

N#Cc1ccc(N=Cc2c([O-])ccc3ccccc23)cc1.[C-]#[O+].[C-]#[O+].[Ir]
inactive: [1]; [7] 8% | [1]; [8] 8% | [2]; [7] 1% | [2]; [8] 1% | [2]; at 50.0 µM 59.5% | [4]; [7] 0% | [4]; [8] 0% | [4]; at 50.0 µM 50.2% | [5]; [7] 1% | [5]; [8] 1% | [6]; [7] 13% | [6]; [8] 13%
active: [1]; at 50.0 µM 82.6% | [5]; at 50.0 µM 74.7% | [6]; at 50.0 µM 75.8%

CC(O)C(=O)O.CC(O)C(=O)O.[Ni] (stereo not given)
inactive: [2]; [7] 5% | [2]; [8] 3% | [2]; at 50.0 µM 19.1% | [3]; [7] -1% | [3]; [8] 4% | [3]; at 50.0 µM 0.95% | [4]; [7] -5% | [4]; [8] -2% | [5]; [7] 1% | [5]; [8] 0% | [5]; at 50.0 µM 18.1% | [6]; [7] -2% | [6]; [8] 12% | [6]; at 50.0 µM 19.4%
active: [4]; at 50.0 µM 74%

[Cl][Pt+2][Cl].[NH-]C1CCCC2CCC[N-]C12 (stereo not given)
inactive: [1]; [7] 34% | [1]; at 50.0 µM 20.6% | [2]; [7] 24% | [2]; at 50.0 µM 60.4% | [3]; [7] 55% | [3]; at 50.0 µM 57.8% | [5]; [7] 52% | [5]; at 50.0 µM 38.5% | [6]; [7] 18%
active: [1]; [8] 97% | [2]; [8] 77% | [3]; [8] 98% | [5]; [8] 84% | [6]; [8] 97% | [6]; at 50.0 µM 76.1%

NNc1n[nH]c(=S)n1N
inactive: [1]; at 50.0 µM 7.2% and 1.8% and 15.1% | [2]; at 50.0 µM -5.4% and 0.5% and -6.15% | [3]; at 50.0 µM 9.8% and -4.35% and 4.1% | [4]; at 50.0 µM 8.7% and 13% and 5.85% | [5]; at 50.0 µM 9.3% and 17% and 0.45% | [6]; at 50.0 µM 17.6% and -1.5% and -1.65%
